From PubChem BioAssay
ssDAF-12 act: activators of S. stercoralis DAF-12 nuclear receptor; HEK293 ssDAF-12/GRIP1 lit1-tk-luc reporter, luminescence; % of 3 µM dafachronic acid response; activation, % at 6.8 µM; 1% of 370,000 active; AID 652126;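 active = activation above the mean over all tested compounds plus 3 SD, cut at about 0.9% in these data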
DAX1 inh-1: inhibitors of DAX1 repression of SF-1 activated StAR promoter | 1.1% of 370,000 active | AID 652010 | inhibition, % at 6.8 µM | HEK293T StAR-luciferase reporter, SF-1/DAX-1 repression relief;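 active = inhibition above the mean over all tested compounds plus 3 SD, cut at about 3.6% in these data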;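 also: higher inhibition means more luminescence from relief of DAX-1 repression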
DAX1 inh-2: inhibitors of human orphan nuclear receptor DAX1 (NR0B1). HEK293 Gal4-DAX1 luciferase reporter, luminescence. inhibition, % at 6.75 µM. AID 504766. 0.99% of 340,000 active;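 active = inhibition above the mean over all tested compounds plus 3 SD, cut at about 4.2% in these data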;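 also: inhibition shows as a rise in luminescence from relieved DAX1 repression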
hcDAF12 agonist: H. contortus DAF-12 activation, primary screen; HEK293 hcDAF-12 lit1-tk-luc reporter, luminescence; 0% DMSO, 100% Δ7-dafachronic acid; activation, % at 6.8 µM; 1.4% of 370,000 active; AID 652067;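 active = activation above the mean of all tested compounds plus 3 SD, cut at about 5.5% in these data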
hgDAF-12 ag: activates the H. glycines DAF-12 receptor ligand-binding domain; 1.8% of 370,000 active; activation, % at 6.8 µM; HEK293 GAL4-hgDAF12 UAS-luciferase reporter, agonist luminescence; normalized to butyrate control;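 active = activation above a cutoff set at the mean of all screened compounds plus 3 SD, cut at about 10% in these data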
DAX1 inh confirm: NR0B1 (human) inhibition, confirmation. AID 652134. shares compounds with DAX1 inh-1. HEK293T StAR-promoter luciferase reporter, SF-1/DAX-1 repression. 87% of 2,400 active. inhibition, % at 6.8 µM;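 active = inhibition above the average of every tested compound plus 3 SD, cut at about 3.8% in these data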;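 also: active compounds raise luminescence by relieving repression of the StAR reporter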
Target sequence (P51843 whole entry, looked up): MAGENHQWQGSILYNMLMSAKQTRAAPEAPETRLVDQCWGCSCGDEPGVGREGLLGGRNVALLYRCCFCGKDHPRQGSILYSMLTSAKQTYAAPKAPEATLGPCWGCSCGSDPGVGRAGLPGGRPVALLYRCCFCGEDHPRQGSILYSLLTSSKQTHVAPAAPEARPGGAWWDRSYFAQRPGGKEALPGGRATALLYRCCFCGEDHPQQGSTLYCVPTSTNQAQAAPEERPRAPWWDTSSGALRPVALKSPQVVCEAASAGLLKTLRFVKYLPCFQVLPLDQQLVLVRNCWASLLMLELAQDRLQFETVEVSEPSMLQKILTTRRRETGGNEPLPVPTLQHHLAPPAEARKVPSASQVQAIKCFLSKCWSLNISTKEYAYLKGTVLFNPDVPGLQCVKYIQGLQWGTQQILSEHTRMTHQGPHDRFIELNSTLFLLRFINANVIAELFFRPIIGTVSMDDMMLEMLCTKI
SF1 AF2mut Luc: counter-screen for DAX1 inhibitors: nonselective inhibitors with SF-1 AF2 mutant. 78% of 2,400 active. inhibition, % at 6.8 µM. shares compounds with DAX1 inh-1. HEK293 StAR-luciferase, luminescence;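 active = inhibition above the mean of all tested compounds plus 3 SD, cut at about 3% in these data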
Numbers stand for hits; i = inactive; nt = not tested or not shown. The list is not random: actives were taken first. Their share in the collection is about 4.1%.

SMILES	ssDAF-12 act	DAX1 inh-1	DAX1 inh-2	hcDAF12 agonist	hgDAF-12 ag	DAX1 inh confirm	SF1 AF2mut Luc
CC(=O)N(C)c1ccc(C=C2C=Cc3ccccc32)cc1	i	4.9	i	6.2	i	i	i
CCCC[C@H](C(=O)N(C)c1cccc(OC)c1)[C@@H](O)c1ccc2ccccc2c1	i	i	nt	i	i	nt	nt
COc1ccc(S(=O)(=O)N2N=C(c3cccc(NS(C)(=O)=O)c3)CC2c2ccco2)cc1 (centres undefined)	i	i	i	i	i	nt	nt
COC(=O)C(C(=O)OC)[C@H]1C=C[C@@H](C(=O)NS(=O)(=O)c2ccc(C)cc2)N(C(C)=O)C1	i	i	nt	i	i	nt	nt
C/C(=N\NC(=O)c1ccccn1)C12CC3CC(CC(C3)C1)C2	i	5.8	i	i	12.7	5.6	3.3
C/C(=N/NC(=O)c1ccoc1C)c1ccc(NC(=O)C2CCCC2)cc1	i	6.1	i	6.0	14.6	5.3	4.2
O=C(NC(=S)Nc1ccccc1Br)C1CCC1	i	i	i	i	i	nt	nt
CCOc1ccc(C(=O)O/N=C(\N)c2ccccn2)cc1OCC	i	6.3	i	i	11.7	i	4.5
CCc1ccc(C2=NN(C(=O)OC)C(O)(C(F)(F)F)C2)cc1 (centres undefined)	1.0	6.6	i	6.0	i	11.8	5.4
O=S(=O)(Nc1cccc(-c2ccc(N3CCCCCC3)nn2)c1)c1ccc(F)cc1	i	5.7	i	i	i	i	i
Cc1cc(C)cc(C(=O)O/N=C(\N)c2ccc(Br)cc2)c1	i	i	i	i	i	nt	nt
CCN(N=O)c1ccc(C=C2C=Cc3ccccc32)cc1	i	6.6	i	5.8	19.1	9.3	5.7
CCc1noc(C)c1C(=O)NCCc1ccccc1	i	5.3	i	i	i	6.1	4.8
CC1CCN(C(=O)c2cc(-c3ccco3)on2)CC1	i	i	i	i	i	nt	nt
COC(=O)c1ccc(NC(=S)N2CCN(CCO)CC2)cc1	i	i	i	i	i	nt	nt
O=C(NC1CCCC1)C1(C(=O)C2CC2)CC(c2ccccn2)=NO1 (centres undefined)	i	i	nt	i	i	nt	nt
Cc1ccc(N=C/C(C(=O)C(F)(F)F)=C(\O)c2cccs2)cc1	i	4.5	i	6.5	i	18.4	6.2
Cc1ccc2oc(-c3cccc(NC(=O)C4CCCO4)c3)nc2c1 (centres undefined)	i	i	i	i	i	nt	nt
COC(=O)C[C@@H]1CC[C@@H]2[C@@H](COc3ccc(NC(=O)Nc4cccc(Cl)c4)cc3C(=O)N2C)O1	i	i	nt	i	i	nt	nt
Cc1cc(C)n2nc(SCC(=O)Nc3ccc(F)cc3)nc2n1	i	i	i	i	i	nt	nt
O=S(=O)(Nc1cccc(-c2ccc(N3CCCCCC3)nn2)c1)c1ccccc1F	i	5.8	i	i	i	6.1	i
Cc1cc(Br)cn2c(Cc3ccccc3C(F)(F)F)c(-c3ccco3)nc12	i	i	nt	i	i	nt	nt
N/C(=N\OC(=O)CSc1ccccc1)c1ccccn1	i	7.0	i	i	i	5.3	4.7
CC(NCc1ccco1)C(=O)N1CCCC1 (centres undefined)	i	i	nt	i	i	nt	nt
O=C(CN[C@@H](Cc1c[nH]c2ccccc12)C(=O)NCCc1c[nH]c2ccccc12)NC1CCCCC1	i	nt	nt	i	i	nt	nt
SMILES	ssDAF-12 act	DAX1 inh-1	DAX1 inh-2	hcDAF12 agonist	hgDAF-12 ag	DAX1 inh confirm	SF1 AF2mut Luc
COc1ccc(C(=O)Nc2cccc(/C(C)=N\NC(=O)c3ccoc3C)c2)cc1OC	i	12.5	i	i	12.7	i	i
CCOC(=O)N(C)[C@H]1C[C@H]2c3[nH]c4c(-c5ccc6c(c5)OCO6)cccc4c3CCN2C(=O)[C@H]1[C@H](C)O	i	i	nt	i	i	nt	nt
COc1ccc(NC(=O)COC(=O)/C=C/c2ccccc2[N+](=O)[O-])cc1	i	i	i	i	i	nt	nt
CCn1c(=O)n(CC(=O)N2CCCN(Cc3ccccc3)CC2)c(=O)c2ccccc21	i	i	nt	i	i	nt	nt
COc1cccc(NC(=O)[C@H](NC(=O)[C@@H]2Cc3ccccc3CN2)c2ccccc2)c1	i	4.9	i	i	i	4.1	i
NCCCn1c(C(=O)c2ccc(Cl)cc2)c2ccc(C(F)(F)F)cc2[n+]1[O-]	i	i	i	i	i	nt	nt
CCN(CC)CCOC(=O)c1ccc(NC(=O)CCCN2C(=O)/C(=C/c3cccs3)SC2=S)cc1	i	6.2	i	i	i	8.5	5.4
Nn1c(SCC(=O)Nc2ccc(OCc3ccccc3)cc2)nnc1-c1cc(-c2ccc(Cl)cc2)n[nH]1	i	i	nt	i	i	nt	nt
CCOc1ccc(/C=C2/SC(=O)NC2=S)cc1	i	i	i	i	i	nt	nt
O=C(N/N=C/c1ccc2cccnc2c1)c1ccco1	i	5.0	i	i	12.3	13.7	7.2
CC(COc1ccc(Br)cc1)CN1CCC(C(O)(c2ccccc2)c2ccccc2)CC1 (centres undefined)	i	i	nt	i	i	nt	nt
Cc1ccc(NC(=O)c2ccc(OCC3CCCO3)cc2)nc1 (centres undefined)	i	8.3	i	i	11.6	6.7	3.3
CN(N=O)c1ccc(C=C2C=Cc3ccccc32)cc1	1.0	6.3	5.0	7.4	10.8	11.8	6.8
CN1C(=O)CSc2ccc(NC(=O)N3CCc4ccccc43)cc21	i	5.9	i	i	i	6.3	i
O=C(NCCn1ccc2ccccc21)c1ccc2c(c1)OCO2	i	4.8	i	i	i	12.7	7.9
Cc1nc(-c2ccc3c(c2)OCCO3)cs1	i	i	i	i	i	nt	nt
O=S(=O)(Nc1cccc(-c2ccc(N3CCCCCC3)nn2)c1)c1cccc(F)c1	i	4.6	i	i	i	6.9	4.4
Cc1cc(C)n(-c2ccc(OCC(=O)O)nn2)n1	i	i	i	i	i	nt	nt
O=[N+]([O-])c1ccc(Cl)c(S(=O)(=O)Nc2cccc(-c3ccc(N4CCOCC4)nn3)c2)c1	i	5.5	i	i	i	9.5	4.5
C/C(=N\OC(=O)NC(C)C)c1sc(-c2ccc(Cl)cc2)nc1C	i	i	i	i	i	nt	nt
Cc1cccc(NC(=O)CNC(=O)[C@@H](Cc2ccccc2)NC(=O)[C@H]2O[C@@H](n3ccc(=O)[nH]c3=O)[C@H](O)[C@@H]2O)c1C	i	i	nt	i	i	nt	nt
C/C(=N\NC(=O)c1nn(C)c(C)c1Br)c1ccc(NC(=O)C2CCCC2)cc1	i	8.9	i	i	12.2	i	i
N/C(=N\OC(=O)c1ccoc1)c1ccc(Br)cc1	i	9.5	i	i	i	10.8	6.9
CN(CCO)c1c2c(nc3cc(-c4cccc(F)c4)nn13)CCCC2	i	6.4	i	i	i	10.4	4.0
Nc1c(C(=O)Nc2ccc3c(c2)OCCO3)nnn1Cc1cccc(Br)c1	i	9.3	i	i	i	9.0	5.9
